How the values were obtained:
HCC1937 = test: relative cell viability, compound alone, vs DMSO (fraction of DMSO control); higher = less growth inhibition; conditions: 72 h
MDA-MB-231 = test: as above; conditions: 72 h
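Also: viability read out with the CCK-8 kit in 96-well plates, screening a set of 303 compounds acting on lipid metabolism targets.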

Row | SMILES | relative cell viability (HCC1937) | relative cell viability (MDA-MB-231)
1 | C=CCc1ccc(O)c(-c2cc(CC=C)ccc2O)c1 [Magnolol] | 1 | 0.968
2 | COc1ccc2c(c1)c(CC(=O)O)c(C)n2C(=O)c1ccc(Cl)cc1 [Indometacin] | 1.28 | 0.842
3 | Cc1cc(C)c(S(=O)(=O)Nc2cccc(C(F)(F)F)c2)c(C)c1 | 1.12 | 1.18
4 | CCC(=O)O[C@]1(C(=O)SCF)[C@H](C)C[C@H]2[C@@H]3C[C@H](F)C4=CC(=O)C=C[C@]4(C)[C@@]3(F)[C@@H](O)C[C@@]21C [Fluticasone propionate] | 1.34 | 0.813
5 | COc1ccc(C(=O)/C=C/c2ccccc2)cc1 [4'-Methoxychalcone] | 0.73 | 0.889
6 | Nc1ncnc2c1ncn2C1OC(COP(=O)(O)O)C(O)C1O (centres undefined) [Adenosine 5'-monophosphate monohydrate] | 1.09 | 1.03
7 | CSc1ccc(C(=O)/C=C/c2cc(C)c(OC(C)(C)C(=O)O)c(C)c2)cc1 [Elafibranor] | 1.57 | 1.06
8 | O=C(O)c1ccnc(N2CC(O)(c3ccc(OCc4c(-c5c(Cl)cccc5Cl)noc4C4CC4)cc3Cl)C2)c1 [Cilofexor] | 0.661 | 0.885
9 | C=CC[S+]([O-])C[C@H](N)C(=O)O (some centres undefined) [Alliin] | 1 | 1.04
10 | CC(C)(CCCCCC(O)CCCCCC(C)(C)C(=O)O)C(=O)O | 0.598 | 0.886
11 | Cc1cc(SCc2sc(-c3ccc(C(F)(F)F)cc3)nc2C)ccc1OCC(=O)O | 0.916 | 0.857
12 | C=C(C)[C@@H]1CC[C@]2(CO)CC[C@]3(C)[C@H](CC[C@@H]4[C@@]5(C)CC[C@H](O)C(C)(C)[C@@H]5CC[C@]43C)[C@@H]12 [Betulin] | 0.886 | 0.907
